Data taken from PubChem BioAssay AID624417 (National Center for Advancing Translational Sciences (NCATS), 2012).
The campaign covered roughly 410,000 compounds. About 6,400 (1.6%) were called active. Where a call stands in place of a potency, no number is given. Another 20% or so got no clear call; they are omitted. The sample as a whole holds a higher share of actives than the screen did. A number with no mark means an inactive call. Calls come from the whole dose curve; as a rule, active = well fitted inhibition curve with a large enough effect; inconclusive = small, poorly fitted or top-dose-only effect; inactive = no such curve, though single readings can be large or run the other way.
Note: nearly all actives have a fitted effect of over 55% in size.
Potency is the fitted concentration of half-maximal effect.

These molecules were tested against Glucagon-like peptide 1 receptor (Homo sapiens) (UniProt P43220) (assay: qHTS of GLP-1 Receptor Inverse Agonists (Inhibition Mode)). Settings: HEK293 GLP-1R CRE-luciferase, luminescence, 24 h, GLP-1R form is constitutively active; series mostly up to 38.3 µM.
Glucagon-like peptide 1 receptor (Homo sapiens), sequence (P43220 whole entry, looked up): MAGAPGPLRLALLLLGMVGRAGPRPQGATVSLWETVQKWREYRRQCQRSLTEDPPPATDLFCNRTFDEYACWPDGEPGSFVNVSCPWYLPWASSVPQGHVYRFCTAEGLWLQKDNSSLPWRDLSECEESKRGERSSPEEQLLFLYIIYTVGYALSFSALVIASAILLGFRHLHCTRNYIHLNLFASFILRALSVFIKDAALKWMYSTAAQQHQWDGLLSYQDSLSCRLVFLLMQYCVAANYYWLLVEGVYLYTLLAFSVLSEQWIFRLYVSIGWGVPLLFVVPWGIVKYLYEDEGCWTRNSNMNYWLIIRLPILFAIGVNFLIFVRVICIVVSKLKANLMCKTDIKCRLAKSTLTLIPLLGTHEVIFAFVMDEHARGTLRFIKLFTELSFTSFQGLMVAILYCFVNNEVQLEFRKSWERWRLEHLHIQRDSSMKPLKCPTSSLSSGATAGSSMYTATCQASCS
Outline: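 GLP-1R inverse agonism mode: basal reporter luminescence in engineered HEK293 cells measured after one day of compound exposure at 37 deg C, with a 12 min room-temperature detection step.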
In the case of `O=C(COc1ccc(Br)cc1)OCC(=O)c1ccc[nH]1`, the Potency is reported as “inactive”. For `COc1ccccc1CNC(=O)Cn1cc2c(n1)CCCC2`, the Potency was “inactive”. With `CN(c1ccccc1)S(=O)(=O)c1cccc(NC(=O)Cc2c(F)cccc2Cl)c1` the Potency was 7.94 µM (active). With `CCc1nc2c(=O)[nH]cnc2o1` the Potency was “inactive”. With `Cc1noc(C)c1NC(=O)N(C)C[C@@H]1Oc2cc(Br)ccc2S(=O)(=O)N([C@@H](C)CO)C[C@H]1C` the Potency was “inactive”. For `CCCCn1c(CN2CCN(CCO)CC2)nc2ccccc21`, the Potency was “inactive”. For `CCc1noc(C)c1C(=O)OCC(=O)c1ccc(NC(=O)CC(C)C)cc1`, the Potency was “inactive”. `COC(=O)C[C@@H]1C=C[C@@H](NC(=O)c2ccc3c(c2)OCO3)[C@@H](CO)O1` was tested, and the Potency was “inactive”. `CCOC(=O)N/N=C/c1cn(Cc2ccccc2Cl)c2ccccc12` was tested, and the Potency was 7.94 µM (active). With `COC(=O)c1sccc1S(=O)(=O)N(CC(=O)Nc1ccc(C)c(F)c1)c1ccc(C)c(C)c1` the Potency was 8.91 µM (active). With `CCCNC(=O)c1cc(C2CCCCN2S(=O)(=O)c2cn(C)cn2)on1` (stereo not drawn) the Potency was “inactive”. In the case of `C[C@H](CO)N1C[C@H](C)[C@@H](CN(C)C(=O)c2cnccn2)Oc2ncc(Br)cc2C1=O`, the Potency is reported as “inactive”. With `CCN(CC)C(=O)C1CCCN(Cc2cccc(Cl)c2)C1` (stereo not drawn) the Potency was “inactive”. In the case of `Cc1cc(C)c2nc(N(CCN(C)C)C(=O)/C=C/c3cccs3)sc2c1`, the Potency is reported as “inactive”. With `CC(C)N(C(=O)[C@H]1C[C@H](CC(=O)NC(C)(C)C)C(=O)N2CCc3c([nH]c4ccc(Cl)cc34)[C@]12C)C(C)C` the Potency was 11.2 µM (active). For `CCCCNC(=O)C[C@@H]1C[C@@]2(C(=O)OC)CC(C)(C)CC=C2N(Cc2ccco2)C1=O`, the Potency was “inactive”. For `COC(=O)c1ccc2c(c1)S(=O)(=O)NC2C` (stereo not drawn), the Potency was “inactive”. For `CC(=O)c1ccc(Nc2nc(C(N)c3ccccc3Cl)cs2)cc1` (stereo not drawn), the Potency was “inactive”. In the case of `Cc1ccc(NC(=O)COC(=O)CN2CCSC2=O)cc1F`, the Potency is reported as “inactive”. `O=S1(=O)CCN(C2CCCCCCCCCCC2)CC1` was tested, and the Potency was “inactive”. For `COCCNC(=O)C1C(=O)Nc2ccccc2C(=O)N1c1ccc2c(c1)OCCO2` (stereo not drawn), the Potency was “inactive”. `CC1(C(=O)NS(=O)(=O)c2cccc(F)c2)CCN1C(=O)Cc1ccc(Cl)cc1Cl` (stereo not drawn) was tested, and the Potency was “inactive”. For `CCc1cc(C(=O)N(CC)CC(=O)Nc2c(F)cccc2F)sc1C`, the Potency was “inactive”. `CC1=C(C(=O)N2CCOCC2)CC(CC(=O)NCCN2CCOCC2)C(=O)N1CCC1=CCCCC1` (stereo not drawn) was tested, and the Potency was “inactive”. In the case of `CCNC(=O)C1(C)CCN(C(=O)c2ccccc2)C1` (stereo not drawn), the Potency is reported as “inactive”. For `C[C@H]1CN([C@@H](C)CO)C(=O)CCCn2nncc2CO[C@@H]1CN(C)S(=O)(=O)c1cccc(C#N)c1`, the Potency was “inactive”. Molecule `O=C(NCc1ccc(Cl)cc1)NCc1ccc(Cl)cc1` has an activity change, negative = inhibition of -0.855% [at 7.66 µM]. `COCCN(CCOC)S(=O)(=O)c1ccc(/C(O)=C(\C#N)c2nc3ccccc3[nH]2)cc1` was tested, and the Potency was “inactive”. In the case of `CCCCc1nc2ccc(F)cc2cc1C`, the Potency is reported as “inactive”. In the case of `C[C@@H]1CN([C@@H](C)CO)C(=O)c2cc(NS(C)(=O)=O)ccc2O[C@@H](C)CCCCO[C@H]1CN(C)C(=O)Nc1ccc2c(c1)OCO2`, the Potency is reported as “inactive”. With `COC(=O)c1ccc2nc(-c3ccccc3)c(Cc3ccc(OC)cc3C)n2c1` the Potency was “inactive”. `CC(C)C[C@@H]1COc2cc(N3CCC[C@@H]3CO)ccc2S(=O)(=O)N1` was tested, and the Potency was “inactive”. With `CCc1ccccc1NC(=O)CCOc1ccccc1` the Potency was “inactive”. In the case of `CCCNC(=O)c1cc(C2CCCN(C(=O)c3ccc4c(c3)CCO4)C2)on1` (stereo not drawn), the Potency is reported as “inactive”. In the case of `COn1c(-c2ccc(Cl)cc2Cl)nc2ncccc21`, the Potency is reported as “inactive”. `CN(C)C(CNC(=O)c1cccc(C#N)c1)c1ccco1` (stereo not drawn) was tested, and the Potency was “inactive”. With `O=C(NCc1ccccc1)C(c1ccc(F)cc1)N1CCN(C(=O)C2CCCO2)CC1` (stereo not drawn) the Potency was “inactive”. In the case of `CCCNC(=O)C1(C)CCCN(C(=O)c2cccc(OC(C)=O)c2C)C1` (stereo not drawn), the Potency is reported as “inactive”. With `O=C1C(Sc2cccc(F)c2)=C[C@@]2(O)CC[C@@H](O)[C@]1(Sc1cccc(F)c1)[C@H]2O` the Potency was “inactive”. `Cc1ccc(OCC(=O)Nc2ccc(N3CCN(C(=O)c4ccco4)CC3)cc2)c(C)c1` was tested, and the Potency was 7.94 µM (active). `COc1cccc(Nc2nc3ccccc3c3nncn23)c1` was tested, and the Potency was “inactive”. In the case of `N#Cc1nc(N)nc(N(c2ccccc2)c2ccccc2)n1`, the Potency is reported as 12.6 µM (active). With `CC1=NN(c2cccc(Cl)c2)C(=O)C12CC(C)=C(C)CS2` (stereo not drawn) the Potency was 10 µM (active). With `c1ccc(C[C@H]2CNCCN2CCC23CC4CC(CC(C4)C2)C3)cc1` the Potency was 10 µM (active). For `OC[C@@H]1CN(Cc2ccc(-c3ccccc3)cc2)C[C@H](n2cnc3c(NC4CCCC4)ncnc32)O1`, the Potency was 8.91 µM (active). With `Cc1ccccc1NC(=S)N(CCCN1CCOCC1)Cc1cccs1` the Potency was “inactive”. In the case of `CC(=O)OC[C@@H]1CN(Cc2ccccc2)C[C@H](n2cnc3c(NCc4ccco4)ncnc32)O1`, the Potency is reported as “inactive”. With `Cc1ccc(CN(N=Nc2nonc2N)c2nonc2N)c(C)c1` the Potency was 2.82 µM (active). With `COc1ccc(-c2ccc3c(c2)C2CC3CCN2CCC#N)cc1` (stereo not drawn) the Potency was “inactive”. For `CC1=NN(C(=O)Cc2ccc(C)cc2)C(O)(c2cccnc2)C1` (stereo not drawn), the Potency was “inactive”. `O=C(NCC(F)(F)F)c1ccc(S(=O)(=O)NCCc2ccc3c(c2)OCCO3)cc1` was tested, and the Potency was “inactive”. For `CCNC(=O)C1(C)CCN(Cc2ccc(C(=O)OCC)o2)C1` (stereo not drawn), the Potency was “inactive”. For `Cc1ccc(C(=O)Nc2ccc(C(=O)O)cc2)cc1S(=O)(=O)Nc1ccccc1`, the Potency was “inactive”. With `O=C(NCc1ccccc1)C1=C[C@@H](C2CCCCC2)C[C@@H](OCc2ccc(CO)cc2)O1` the Potency was 10 µM (active). For `COc1cc(C(O)c2nc(-c3cnn(C)c3)cs2)ccc1F` (stereo not drawn), the Potency was “inactive”. In the case of `CC(=O)Oc1cc2c(C(=O)NCCN3CCOCC3)c(C)oc2c2ccccc12`, the Potency is reported as 10 µM (active). For `COC(=O)c1ccc2nc(-c3ccc(C)cc3)c(Cc3ccc(OC)cc3C)n2c1`, the Potency was “inactive”. In the case of `CCc1ccccc1NC(=S)N(CCN1CCCCCC1)Cc1ccco1`, the Potency is reported as “inactive”. For `CSc1ncnc2c1ncn2CCCNCC1CCCCC1`, the Potency was “inactive”. `COc1cccc(CNC(=O)c2n[nH]c3ccccc23)c1` was tested, and the Potency was “inactive”. For `CN(C)CCNC(=O)/C(=C/c1cccc([N+](=O)[O-])c1)NC(=O)c1ccccc1`, the Potency was “inactive”. In the case of `O=C1c2ccccc2S(=O)(=O)N1Cc1c(F)cccc1Cl`, the Potency is reported as “inactive”. `CN1CCN(C(=O)c2ccc(-c3cc4nc(NCc5cccnc5)n(C)c(=O)c4s3)cc2)CC1` was tested, and the Potency was “inactive”. In the case of `Cc1ccc2cccc(NC(=O)c3ccc(OC(C)C)cc3)c2n1`, the Potency is reported as “inactive”. `CCn1c(-c2cccnc2Cl)nc2cc(C)c(C)cc21` was tested, and the Potency was “inactive”. For `C[C@H]1Cn2cnc(C(=O)N[C@H](C)c3ccccc3)c2C(=O)N1`, the Potency was “inactive”. For `Cc1ccc(-c2cn3cc(C)ccc3n2)cc1`, the activity change, negative = inhibition was -14.4% [at 0.307 µM]. In the case of `C[C@@H]1CN([C@H](C)CO)C(=O)CCCn2nncc2CO[C@@H]1CN(C)S(=O)(=O)c1cccc(C#N)c1`, the Potency is reported as “inactive”. `CC(=O)C1=CCC(c2ccccc2)N(S(=O)(=O)c2ccc(C)cc2)C1` (stereo not drawn) was tested, and the Potency was “inactive”. For `COc1cccc(-c2cnc3c(NC(C)=O)cc(-c4cccc(NC(C)=O)c4)cn23)c1`, the Potency was “inactive”. With `COc1cc(C=NC2CCCCC2)ccc1O` the Potency was “inactive”. `CCN(CC)S(=O)(=O)c1ccc(Cl)c(C(=O)NCCN2CCOCC2)c1` was tested, and the Potency was “inactive”. `CC(=O)c1nn(-c2ccc(OC(F)(F)F)cc2)nc1Nc1ccccc1` was tested, and the Potency was “inactive”. With `O=C(NCCN1CCOCC1)C1CCN(S(=O)(=O)c2ccccc2)CC1` the Potency was “inactive”. `CCN(CC)CCN(C(=O)c1cccc([N+](=O)[O-])c1)c1nc2ccc(OC)cc2s1` was tested, and the Potency was “inactive”. `O=C(NCc1ccccn1)[C@@H]1CCCN1C(=O)[C@@H]1CCCN1C(=O)c1ccccc1` was tested, and the Potency was “inactive”. `CC(=O)Nc1cncc(-c2ccccc2CO)n1` was tested, and the Potency was “inactive”. `C=C1C(=O)[C@]23C[C@H]1CCC2[C@@]1(C)C(C[C@@H]3O)[C@](C)(C(=O)O)CC[C@@H]1O` (stereo partly drawn) was tested, and the Potency was “inactive”. In the case of `O=C(Nc1cccc(Cc2ccccc2)c1)Nc1ccc2nc([C@@H]3O[C@H](CO)[C@@H](O)[C@H](O)[C@H]3O)[nH]c2c1`, the Potency is reported as “inactive”. `CCOc1ccc(OCC)c(NC(=O)CN(C)S(=O)(=O)c2cccc3nsnc23)c1` was tested, and the Potency was 6.31 µM (active). With `COc1ccc(CCNC(=O)CN(c2ccccc2)S(=O)(=O)c2ccccc2)cc1` the Potency was “inactive”. For `CCc1nc2ccc(C(=O)N3CCN(S(=O)(=O)CC)CC3)cn2c1N(C=O)CCC(C)C`, the Potency was “inactive”. For `COc1ccc(S(=O)(=O)N2CCC(C(=O)NCCC(=O)Nc3ccccc3OC)CC2)cc1`, the Potency was “inactive”.
